This is a sample that favours compounds with a hit; in the whole collection about 21% have one here.
NS1 inh – influenza NS1 inhibition; Potency, µM (highest dose often 46.1 µM); 270,000 compounds, 0.4% hits; AID 2326; calls by dose curve; also: actives are rising curves; nearly all actives have a fitted effect of over 50% in size
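S. cerevisiae expressing influenza A NS1, grown in glucose, washed, then diluted 1:100 into pH 6.0 -URA galactose medium with 23 nl compound. Growth recovery read as OD600; NS1-free strain serves as control.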
CHX counter – counter-screen for Shiga toxin inhibitors: cycloheximide protein synthesis inhibition; 300,000 compounds, 12% hits; max response, %; cell reporter, cycloheximide protein synthesis inhibition counterscreen; in the data active = max response mostly above about 13%, no sharp cut-off; inactive = mostly below about 14%; also: read at 38.3 µM for the half of the compounds with a filed dose
Giardia FBPA inh – blocks Giardia fructose-bisphosphate aldolase activity; purified Giardia FBPA; Potency, µM (highest dose often 59.6 µM), usual class: inhibitors; 290,000 compounds, 0.71% hits; AID 2451; also: nearly all actives have a fitted effect of over 55% in size
Target sequence (A8B2U2 whole entry, looked up): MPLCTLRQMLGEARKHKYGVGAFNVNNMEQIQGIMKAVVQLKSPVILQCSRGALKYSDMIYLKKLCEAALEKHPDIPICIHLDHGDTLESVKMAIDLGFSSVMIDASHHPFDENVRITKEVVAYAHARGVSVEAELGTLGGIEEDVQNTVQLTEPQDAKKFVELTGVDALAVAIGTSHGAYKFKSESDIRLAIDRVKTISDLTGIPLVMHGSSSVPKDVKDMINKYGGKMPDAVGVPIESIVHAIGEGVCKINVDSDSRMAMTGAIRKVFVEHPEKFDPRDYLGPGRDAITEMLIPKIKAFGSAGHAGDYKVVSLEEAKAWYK
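40 nM FBPA preincubated 10 min at RT with compound (up to 57.5 uM final), then substrate plus GAPDH/TPI/NAD/arsenate coupling and diaphorase/resazurin added. Fluorescence read after 20 min at RT, 525/598 nm.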
Pf growth 96h – P. falciparum growth inhibition at 96 hour, primary screen for plastid delayed-death inhibitors; AID 504834; 320,000 compounds, 6.9% hits; P. falciparum luciferase reporter growth, 96 h; Potency, µM (series often up to 28.7 µM), actives largely listed as inhibitors
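Parasite growth measured via integrated firefly luciferase reporter in P. falciparum. Infected erythrocytes at 2% hematocrit, 0.05% parasitemia final were treated 96 hours at 37 C under 5% CO2, and luminescence was read.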
Shiga inhibitor – blocks Shiga toxin action in Vero cells. Vero cells, Shiga toxin protein synthesis inhibition reporter. inhibition, % at 38.7 µM. 290,000 compounds, 9.2% hits. AID 2315; in the data active = inhibition mostly above about 28%, no sharp cut-off; inactive = mostly below about 43%
Pf growth 48h – inhibits P. falciparum growth in the first generation, 48 h | Potency, µM (top dose mostly 28.7 µM), most hits filed as inhibitors | P. falciparum luciferase growth in erythrocytes, 48 h | 310,000 compounds, 5.9% hits | AID 504832
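Compounds are pin-transferred into medium, infected erythrocytes (2% hematocrit, 0.1% parasitemia final) are added, and plates sit one parasite generation at 37 C in 5% CO2. Detection reagent is then added and luminescence measured.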
Of the large screens only hits and unclear results are named; the others gave an inactive call. Unless noted, calls follow the shape of the dose curve; as a rule, active = well fitted curve in the direction sought with a large enough effect; inconclusive = small, poorly fitted or top-dose-only effect, or another doubt; inactive = no such curve, though single readings can be large; an effect the other way counts as inactive or inconclusive.

Cc1ccc(O)c(-c2cc3ccccc3[nH]2)c1	CHX counter 28, Giardia FBPA inh inconclusive, Shiga inhibitor 33, Pf growth 48h inconclusive
CC(=O)Nc1ccc(S(=O)(=O)NCCN2CCNC2=O)cc1Cl	Pf growth 96h 7.4µM, Pf growth 48h inconclusive (no result: Giardia FBPA inh)
N#Cc1nc(-c2cccc3ccccc23)oc1N1CCCCC1	CHX counter 22.4
Cc1ccccc1Nc1nn2c(=O)c3ccccc3nc2s1	Pf growth 96h 2.62µM
Cc1cc(C(=O)COC(=O)c2ccc(Cl)c(S(N)(=O)=O)c2)c(C)n1C1CC1	none (no result: NS1 inh, CHX counter, Giardia FBPA inh, Shiga inhibitor)
CCCn1c(NCc2cc(OC)ccc2OC)nc2ccccc21	CHX counter 26.6, Pf growth 48h inconclusive (no result: Pf growth 96h)
CCCCN1C(=O)CN(CCc2ccccc2)C(=O)C1c1ccc(OC)cc1 (configuration not stated)	Pf growth 96h 5.2µM, Pf growth 48h inconclusive (no result: Giardia FBPA inh)
COc1ccc(S(=O)(=O)N2CCCCCC2)cc1C(=O)N(CC(C)C)C1CCS(=O)(=O)C1 (configuration not stated)	Pf growth 48h inconclusive (no result: NS1 inh, CHX counter, Giardia FBPA inh, Shiga inhibitor)
COc1ccc(/C=N/NC(=O)c2ccc(CN3C(=O)c4cccc5cccc3c45)cc2)cc1O	Giardia FBPA inh inconclusive, Pf growth 48h inconclusive (no result: NS1 inh)
CC1CCN(C(=O)c2ccc(NS(=O)(=O)c3ccc4[nH]c(=O)[nH]c4c3)cc2)CC1	none (no result: NS1 inh, CHX counter, Giardia FBPA inh, Shiga inhibitor)
O=[N+]([O-])c1ccc(OCn2cncn2)cc1	none (no result: NS1 inh, CHX counter, Giardia FBPA inh, Shiga inhibitor)
COc1ccc2c(C)cc(SCC(=O)N(C)C3CCS(=O)(=O)C3)nc2c1 (configuration not stated)	Pf growth 96h inconclusive (no result: NS1 inh)
O=C(/C=C/C=C/c1ccccc1)CC1(O)C(=O)Nc2ccccc21 (configuration not stated)	CHX counter 19, Pf growth 96h inconclusive (no result: NS1 inh)
Clc1ccc2nc(CSc3ncn[nH]3)cn2c1	CHX counter 15
O=C(Nc1ccc(N2CCCC2)c(Cl)c1)c1cccnc1	NS1 inh inconclusive, CHX counter 39, Pf growth 96h inconclusive, Shiga inhibitor 54, Pf growth 48h inconclusive
CCOC(=O)[C@H](CCc1ccccc1)N[C@@H](C)C(=O)N1C(=O)N(C)C[C@H]1C(=O)O	none (no result: NS1 inh, CHX counter, Giardia FBPA inh, Shiga inhibitor)
Cc1c(Cl)cccc1NC(=O)CNC(=O)CCCc1nc2ccccc2c(=O)[nH]1	none (no result: NS1 inh, CHX counter, Giardia FBPA inh, Shiga inhibitor)
CC(/C=N/NC(=O)NC1CCCCC1)=C\c1ccccc1	CHX counter 28.0, Shiga inhibitor 45.8, Pf growth 48h 10.4µM (no result: NS1 inh)
COc1cccc2cc(C(C)=O)c(=O)oc12	none
O=C(O)c1ccc(-n2cccn2)c([N+](=O)[O-])c1	none
CN1CCN(c2ncncc2-c2ccccc2Cl)CC1	none (no result: NS1 inh, CHX counter, Pf growth 96h, Shiga inhibitor, Pf growth 48h)
Cc1cc(C)c(S(=O)(=O)N2CCCOC2CNC(=O)C(=O)NCc2cccs2)c(C)c1 (configuration not stated)	Pf growth 96h inconclusive
CN(C)S(=O)(=O)c1cccc(NC(=O)CSc2nc3ccccc3n2-c2ccccc2)c1	Pf growth 96h inconclusive, Pf growth 48h inconclusive
CC(=O)N1CC[n+]2c(-c3ccc(Cl)cc3)csc21	none
O=S1(=O)NC(=NCCc2ccccn2)c2ccccc21	none (no result: NS1 inh)
CC(/C=N\NC(=O)c1ccc2c(c1)OCO2)c1ccccc1 (configuration not stated)	CHX counter 27, Shiga inhibitor 46
Cc1ccc(OCC(=O)Nc2ccc(C)c(F)c2)c([N+](=O)[O-])n1	none (no result: NS1 inh, CHX counter, Giardia FBPA inh, Shiga inhibitor)
CCn1ccnc1CN1CCc2c([nH]c3ccccc23)C1C1CCCCC1 (configuration not stated)	Pf growth 48h inconclusive
C/C(CC(=O)Nc1ccc(N(C)C)cc1)=N\NC(=O)c1cnccn1	CHX counter 23, Shiga inhibitor 63, Pf growth 48h inconclusive
C/C(=N/NC(=O)CNS(=O)(=O)c1ccccc1)c1ccc(Br)cc1	Pf growth 96h 13µM, Pf growth 48h inconclusive
CCC(=O)Nc1ccc(-c2nc3ccccc3c(=O)o2)cc1	CHX counter 28, Shiga inhibitor 79 (no result: NS1 inh)
COc1c(O)c(O)cc2c1oc1c3cc(C)ccc3oc(=O)c21	none (no result: NS1 inh, CHX counter, Pf growth 96h, Shiga inhibitor, Pf growth 48h)
CCN(CC)S(=O)(=O)c1ccc(OCC2CCCCO2)c([N+](=O)[O-])c1 (configuration not stated)	Pf growth 96h inconclusive, Pf growth 48h inconclusive
CCOc1ccc(NC(=S)Nc2ccc(OCC)cc2)cc1	Pf growth 96h inconclusive
CCNC(=O)c1ccc(CSc2nc3ccccc3s2)cc1	Pf growth 96h inconclusive (no result: Giardia FBPA inh)
CCOc1ccc(CN2CCN(C(=O)c3ccccc3)CC2)cc1	none
CN1CCC(Oc2ccc(Sc3ccccc3)cc2)CC1	CHX counter 68, Shiga inhibitor 63
Cc1ccc(-c2cc(C(F)F)n3ncc(C(=O)Nc4c(C)nn(Cc5c(Cl)cccc5Cl)c4C)c3n2)cc1	NS1 inh inconclusive, Pf growth 96h 2.3µM, Pf growth 48h inconclusive
CCN(Cc1nc2cc(Cl)ccc2c(=O)[nH]1)C(=O)c1nn(C)c(=O)c2ccccc12	Pf growth 96h inconclusive, Pf growth 48h 8.28µM (no result: NS1 inh, CHX counter, Giardia FBPA inh, Shiga inhibitor)
CCc1ccc(OCc2nc(-c3ccccn3)no2)c(Br)c1	CHX counter 29
CCOC(=O)c1ccc(NC(=S)N(CCCN2CCN(CC)CC2)Cc2cccs2)cc1	NS1 inh inconclusive, Pf growth 48h 8.3µM
COc1ccccc1N1CCN(CC(=O)c2ccc3ccn(C(C)=O)c3c2)CC1	none (no result: Pf growth 48h)
Cc1ccc(S(=O)(=O)CCC(=O)Nc2nc(-c3ccccn3)cs2)cc1	Pf growth 96h 10µM, Pf growth 48h 13µM (no result: NS1 inh, CHX counter, Giardia FBPA inh, Shiga inhibitor)
Cc1onc(-c2ccccc2)c1C(=O)OCC(=O)N(CC(C)C)c1c(N)n(Cc2ccccc2)c(=O)[nH]c1=O	Pf growth 96h inconclusive, Pf growth 48h 13µM (no result: NS1 inh, CHX counter, Giardia FBPA inh, Shiga inhibitor)
CCCNC(=O)c1ccc(N2CC3CC(C2)c2cccc(=O)n2C3)c(NC(=O)Nc2ccc(CC)cc2)c1 (configuration not stated)	Pf growth 48h inconclusive (no result: Giardia FBPA inh)
c1ccc(-c2cc3ccccc3[nH]2)cc1	CHX counter 33, Shiga inhibitor 37
CCn1c(OC)nc2c1c(=O)n(C)c(=O)n2C	none
CSc1nnc(Cn2c(=O)sc3ccccc32)n1C	Pf growth 96h inconclusive
COc1ccc(N2CCOCC2)c(NC(=O)c2ccc(Br)o2)c1	Pf growth 48h inconclusive (no result: Giardia FBPA inh)
O=C1CC(c2ccc3c(c2)OCCO3)Oc2ccccc21 (configuration not stated)	CHX counter 51.6, Shiga inhibitor 80.1
Cc1ccccc1OCCNC(=O)/C=C/c1ccccc1	Shiga inhibitor 24
O=C(O)c1nn(CCOc2ccccc2F)c(=O)c2ccccc12	CHX counter 12
